In PubChem BioAssay (EPA / NIEHS):
Active and inactive are the calls of the source. How the source made its calls: active means hit-call score of the fitted dose curve at least 0.9, where 1 is the maximum; inactive means score below 0.9.

Read-out: CD69, CD69 (gene 969)
Test: BSK_SAg_CD69: BioMAP Diversity Plus: SAg Assay for CD69 Biomarker Activity (AID 2283089)
Conditions: primary human HUVEC with PBMC; actives raise or lower the signal
Procedure: BSK_SAg is a cell-based, multiplexed-readout assay that uses umbilical vein endothelium and peripheral blood mononuclear cells, a human vascular primary cell co-culture, with measurements taken at 24 hours after chemical dosing in a 96-well plate.BSK_SAg_CD69 is one of 10 assay component(s) measured or calculated from the BSK_SAg assay. It is designed to make measurements of enzyme-linked immunosorbent assay, a form of binding reporter, as detected with fluorescence intensity signals by Enzyme-linked immunosorbent assay technology.Data from the assay component BSK_SAg_CD69 was analyzed into 1 assay endpoint. This assay endpoint, BSK_SAg_CD69, was analyzed with bidirectional fitting relative to DMSO as the negative control and baseline of activity. Using a type of binding reporter, gain or loss-of-signal activity can be used to understand changes in the signaling as they relate to the gene CD69. Furthermore, this assay endpoint can be referred to as a primary readout, because this assay has produced multiple assay endpoints where this one serves a signaling function. To generalize the intended target to other relatable targets, this assay endpoint is annotated to the cytokine intended target family, where the subfamily is inflammatory factor.
The levels of cell surface (or secreted, indicated by the prefix "s") biomarker endpoints were measured by ELISA. Overt cytotoxicity to cells in confluent adherent cultures (all systems other than the BT system) was assessed by measuring total protein levels using sulforhodamine B (SRB) staining in parallel cultures at the time of biomarker measurements, indicated as SRB endpoints. For proliferation assays for adherent cell types, individual cell types are cultured at sub-confluence and relative cell numbers quantified by SRB staining at time points optimized for each system (48 h: 3C and CASM3C systems; 72 h: BT and HDF3CGF systems; 96 h: SAg system). SRB was performed by staining cells with 0.1% SRB after fixation with 10% TCA and reading wells at 560 nm.Viability and proliferation of PBMC (T cells) was quantified by Alamar Blue reduction for the SAg and BT systems. For PBMC viability (referred to as PBMC Cytotoxicity within the assay endpoint names), cells were plated (75,000/well in a 96-well plate) and then chemical samples added for 1 h before addition of activators, SEB and TSST-1 (20 ng/mL final concentration each). Cells were incubated for 90 h. Then, Alamar Blue (20 uL/well) (Invitrogen, Cat DAL1100) was added for 6 h, and the plates were read with a fluorescence microplate reader at 546/580 nm (excitation/emission). For PBMC proliferation, cells were plated and activated as above but incubated for only 16 h prior to addition of Alamar Blue. Plates were read after 6 h.

Compound	AC50	outcome
CCc1cc(C2=C(C(=O)O)N(c3ccccc3C(F)(F)F)S(=O)(=O)c3ccccc32)cc2c1OCO2	11.1 µM (active)	–
CC(=O)CC(c1ccccc1)c1c(O)c2ccccc2oc1=O (stereo not given)	–	inactive
COc1ccc(OC(F)(F)F)cc1CN[C@H]1CCCN[C@H]1c1ccccc1	20 µM (active)	–
COC(=O)CCC(=O)OC	–	inactive
CN(C)C(=O)NC1(c2ccccc2)CCN(CCC[C@]2(c3ccc(Cl)c(Cl)c3)CCCN(C(=O)c3ccccc3)C2)CC1	–	inactive
O=C1CCCCC1	–	inactive
Cc1cn([C@H]2C=C[C@@H](CO)O2)c(=O)[nH]c1=O	–	inactive
CC(C)(C)c1ccccc1	–	inactive
Cc1occc(=O)c1O	–	inactive
O=C(N[C@@H](c1ccccc1)[C@@H]1CCCCN1)c1cccc(C(F)(F)F)c1Cl	20 µM (active)	–
Oc1ccccc1O	5.69 µM (active)	–
C=CCc1ccc(OC)c(OC)c1	–	inactive
Cc1c(C)c2c(c(C)c1O)CCC(C)(COc1ccc(CC3SC(=O)NC3=O)cc1)O2 (stereo not given)	21.5 µM (active)	–
CC(=O)S[C@H](C(=O)N[C@H]1Cc2ccccc2[C@H]2CCC[C@@H](C(=O)O)N2C1=O)C(C)C	–	inactive
CCC(C)N(C)C(=O)c1cc2ccccc2c(-c2ccccc2Cl)n1 (stereo not given)	–	inactive
CC(=O)O[C@]1(C(C)=O)CC[C@H]2[C@@H]3C=C(Cl)C4=CC(=O)[C@@H]5C[C@@H]5[C@]4(C)[C@H]3CC[C@@]21C	30.5 µM (active)	–
O=C1c2c(O)cccc2Cc2cccc(O)c21	–	inactive
Cc1cc(Cc2ccc(N)c(C)c2)ccc1N	–	inactive
CCCCCCCC(=O)OC	–	inactive
CS(=O)(=O)c1ccc([C@@H](C[C@H]2CCC(=O)C2)C(=O)Nc2cnccn2)cc1Cl	–	inactive

Compound	AC50	outcome
CN(C)CCCN1c2ccccc2Sc2ccc(Cl)cc21	28.6 µM (active)	–
CC(=O)O	–	inactive
O=C1O[C@H]([C@H](O)CO)C(O)=C1O	–	inactive
Nc1nc(=S)c2[nH]cnc2[nH]1	–	inactive
CCCCCCCCCC[N+](C)(C)[O-]	–	inactive
c1ccc2occc2c1	–	inactive
CC(C)(O)c1ccc(CNC(=O)c2cccnc2Oc2ccc(F)cc2)cc1	–	inactive
O=C(Oc1ccccc1)c1cccc(C(=O)Oc2ccccc2)c1	–	inactive
CCCCC(CC)COP(=O)(OCC(CC)CCCC)OCC(CC)CCCC (stereo not given)	–	inactive
CN(C)C(=O)NC1(c2ccccc2)CCN(CC[C@@]2(c3ccc(F)c(F)c3)CN(C(=O)c3ccccc3)CCO2)CC1	–	inactive
OCC(CO)n1cnc(-c2ccc(F)cc2)c1-c1ccnc(Oc2ccccc2)n1	3.97 µM (active)	–
COC(=O)CCCC(=O)OC	–	inactive
NC=O	–	inactive
C/C=C/C=C/C(=O)O	–	inactive
CC(C)c1cccc(C(C)C)c1NC(=O)NS(=O)(=O)c1cc(C(C)(C)O)co1	–	inactive
CCCCOC(=O)CCCCC(=O)OCCCC	–	inactive
CC(=O)OCC(COC(C)=O)OC(C)=O	–	inactive
CO[C@@H]1COCC[C@@H]1N[C@@H]1CC[C@@](C(=O)N2CCc3ncc(C(F)(F)F)cc3C2)(C(C)C)C1	–	inactive
CC1(C)C(=O)NC(=O)N1CO	–	inactive
CCCCCCC(CCCCCCCCCCC(=O)OCC(COC(C)=O)OC(C)=O)OC(C)=O (stereo not given)	–	inactive
